# Data taken from PubChem BioAssay (EPA / NIEHS).
# Records with an inconclusive call do not appear. Activity calls are given as the source filed them. How the source made its calls, unless noted: active means hit-call score of the fitted dose curve at least 0.9, where 1 is the maximum; inactive means score below 0.9.
# Legend:
# [1] = read-out: Pyruvate Dehydrogenase Kinase 4 (PDK4), PDK4 (gene 5166); test: LTEA_HepaRG_PDK4: Life Technologies and Expression Analysis (LTEA) Assay for Pyruvate Dehydrogenase Kinase 4 (PDK4) using HepaRG (AID 2283525); conditions: mRNA level, 48 h; actives raise or lower the signal
# Summary of the method: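 HepaRG (human liver line), 48 h chemical exposure, 8-pt half-log CRC top 100 uM, 0.5% DMSO vehicle, duplicates. Readout: TaqMan qRT-PCR of PDK4 mRNA, housekeeping-normalized; gain/loss fit relative to DMSO baseline.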
# [2] = read-out: NAD(P)H dehydrogenase [quinone] 1 (NQO1), NQO1 (gene 1728); test: LTEA_HepaRG_NQO1: Life Technologies and Expression Analysis (LTEA) Assay for NAD(P)H dehydrogenase [quinone] 1 (NQO1) using HepaRG (AID 2283526); conditions: mRNA level, 48 h; actives raise or lower the signal
# Summary of the method: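 Transcript induction or suppression is quantified by qRT-PCR in human HepaRG liver cells dosed for 48 hours. Eight half-log concentrations topping at 100 uM are used, with 0.5% DMSO as vehicle and baseline.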
# [3] = read-out: Nuclear factor erythroid 2-related factor 2 (Homo sapiens) (UniProt Q16236); test: LTEA_HepaRG_NFE2L2: Life Technologies and Expression Analysis (LTEA) Assay for Nuclear factor erythroid 2-related factor 2 (NFE2L2) Transcription Factor using HepaRG (AID 2283527); conditions: mRNA level, 48 h; actives raise or lower the signal;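 on outcome: TaqMan qRT-PCR transcript level normalised to ACTB GAPDH and POLR2A housekeeping genes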
# Summary of the method: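 HepaRG, 48 h dosing, 8-pt half-log series from 100 uM in 0.5% DMSO, duplicates. Read-out: NFE2L2 mRNA by qRT-PCR (ACTB/GAPDH/POLR2A normalization). Bidirectional curve fit vs DMSO baseline.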
# [4] = read-out: Signal transducer and activator of transcription 3 (Homo sapiens) (UniProt P40763); test: LTEA_HepaRG_STAT3: Life Technologies and Expression Analysis (LTEA) Assay for Signal transducer and activator of transcription (STAT3) using HepaRG (AID 2283529); conditions: mRNA level, 48 h; actives raise or lower the signal
# Summary of the method: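 HepaRG, 48 h exposure, 8-pt half-log series (top 100 uM), 0.5% DMSO vehicle, duplicates. Readout: STAT3 transcript by Fluidigm qRT-PCR, housekeeping-normalized; bidirectional fit vs DMSO baseline.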
# [5] = read-out: solute carrier (SLCO1B1), SLCO1B1 (gene 10599); test: LTEA_HepaRG_SLCO1B1: Life Technologies and Expression Analysis (LTEA) Assay for solute carrier (SLCO1B1) using HepaRG (AID 2283530); conditions: mRNA level, 48 h; actives raise or lower the signal
# Summary of the method: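 SLCO1B1 transcript levels were quantified by TaqMan qRT-PCR using three housekeeping genes for normalization. This followed 48 h chemical exposure (100 uM top, half-log, 8 points, 0.5% DMSO) of HepaRG liver cells, with gain or loss fitted relative to DMSO.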
# [6] = read-out: sulfotransferase 2A1 (SULT2A1), SULT2A1 (gene 6822); test: LTEA_HepaRG_SULT2A1: Life Technologies and Expression Analysis (LTEA) Assay for sulfotransferase 2A1 (SULT2A1) using HepaRG (AID 2283531); conditions: mRNA level, 48 h; actives raise or lower the signal
# Summary of the method: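 Expression change of SULT2A1, by qRT-PCR with three housekeeping-gene normalization, was scored bidirectionally versus DMSO. Cells: differentiated HepaRG, dosed in duplicate for 48 h across 8 points, highest 100 µM, half-log dilution, 0.5% DMSO.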
# [7] = read-out: Transforming Growth Factor (TGFA), TGFA (gene 7039); test: LTEA_HepaRG_TGFA: Life Technologies and Expression Analysis (LTEA) Assay for Transforming Growth Factor (TGFA) using HepaRG (AID 2283532); conditions: mRNA level, 48 h; actives raise or lower the signal
# Summary of the method: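 qRT-PCR read-out of TGFA transcript, normalized to three housekeeping genes, fitted bidirectionally against 0.5% DMSO baseline. Human HepaRG cultures received chemicals for 48 h at eight half-log concentrations, top 100 uM.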
# [8] = read-out: Transforming Growth Factor (TGFB1), TGFB1 (gene 7040); test: LTEA_HepaRG_TGFB1: Life Technologies and Expression Analysis (LTEA) Assay for Transforming Growth Factor (TGFB1) Transporter using HepaRG (AID 2283533); conditions: mRNA level, 48 h; actives raise or lower the signal
# Summary of the method: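 TGFB1 transcript measured by qRT-PCR with normalisation to three housekeeping genes (ACTB, GAPDH, POLR2A); human HepaRG line treated in duplicate for 48 hr with an 8-point series topping at 100 uM, 0.5% DMSO vehicle, bidirectionally fitted.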
# TIMP1, TIMP1 (gene 7076) = test: LTEA_HepaRG_TIMP1: Life Technologies and Expression Analysis (LTEA) Assay for TIMP1 using HepaRG (AID 2283534); conditions: mRNA level, 48 h; actives raise or lower the signal
# Summary of the method: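 Bidirectional change in TIMP1 transcript versus 0.5% DMSO, measured by TaqMan qRT-PCR with three housekeeping genes for normalization. HepaRG human liver cells dosed 48 h in duplicate, top concentration 100 uM with half-log dilutions.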
# [9] = read-out: Tumor necrosis factor receptor 1 (TNFRSF1A), TNFRSF1A (gene 7132); test: LTEA_HepaRG_TNFRSF1A: Life Technologies and Expression Analysis (LTEA) Assay for Tumor necrosis factor receptor 1 (TNFRSF1A) using HepaRG (AID 2283535); conditions: mRNA level, 48 h; actives raise or lower the signal
# Summary of the method: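 mRNA measured by qRT-PCR (TaqMan, Fluidigm arrays) against ACTB/GAPDH/POLR2A housekeepers after 48 h chemical exposure of HepaRG cells. Top concentration 100 uM, half-log 8-point series, duplicates; vehicle 0.5% DMSO, both fit directions.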
# [10] = read-out: Thyroid Hormone Responsive (THRSP), THRSP (gene 7069); test: LTEA_HepaRG_THRSP: Life Technologies and Expression Analysis (LTEA) Assay for Thyroid Hormone Responsive (THRSP) using HepaRG (AID 2283536); conditions: mRNA level, 48 h; actives raise or lower the signal
# Summary of the method: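 qRT-PCR read-out (Fluidigm TaqMan), housekeeping-normalized (ACTB/GAPDH/POLR2A). HepaRG, 48 h chemical exposure, 8-pt half-log series from 100 uM in 0.5% DMSO, duplicates. Bidirectional curve fit vs 0.5% DMSO baseline.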
# [11] = read-out: Cellular tumor antigen p53 (Homo sapiens) (UniProt P04637); test: LTEA_HepaRG_TP53: Life Technologies and Expression Analysis (LTEA) Assay for Tumor Protein P53 (TP53) using HepaRG (AID 2283537); conditions: mRNA level, 48 h; actives raise or lower the signal
# Summary of the method: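 Gain or loss of TP53 mRNA signal is scored relative to 0.5% DMSO after 48 h chemical treatment of HepaRG liver cells, tested in duplicate at eight half-log concentrations up to 100 uM.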
# [12] = read-out: UDP glucuronosyltransferase (UGT1A1), UGT1A1 (gene 54658); test: LTEA_HepaRG_UGT1A1: Life Technologies and Expression Analysis (LTEA) Assay for UDP glucuronosyltransferase (UGT1A1) using HepaRG (AID 2283538); conditions: mRNA level, 48 h; actives raise or lower the signal
# Summary of the method: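 Cells are plated, cultured 48 h, switched to serum-free induction medium, then dosed 48 h at eight concentrations (max 100 uM, 0.5% DMSO). RNA is isolated and UGT1A1 expression measured by qRT-PCR; changes versus DMSO are fitted in both directions.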
# [13] = read-out: UDP glucuronosyltransferase (UGT1A6), UGT1A6 (gene 54578); test: LTEA_HepaRG_UGT1A6: Life Technologies and Expression Analysis (LTEA) Assay for UDP glucuronosyltransferase (UGT1A6) using HepaRG (AID 2283539); conditions: mRNA level, 48 h; actives raise or lower the signal
# Summary of the method: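 Expression was quantified by TaqMan qRT-PCR on Fluidigm arrays with ACTB/GAPDH/POLR2A normalization and bidirectional fitting against 0.5% DMSO. HepaRG cells (~100,000/well) were treated in duplicate for 48 h at eight half-log concentrations up to 100 uM in serum-free induction medium.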
# [14] = read-out: X-box binding protein 1 (XBP1), XBP1 (gene 7494); test: LTEA_HepaRG_XBP1: Life Technologies and Expression Analysis (LTEA) Assay for X-box binding protein 1 (XBP1) using HepaRG (AID 2283540); conditions: mRNA level, 48 h; actives raise or lower the signal
# Summary of the method: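 XBP1 transcript by qRT-PCR (housekeeping-normalized: ACTB, GAPDH, POLR2A) after 48 h chemical treatment of HepaRG cells, 8-point half-log series topping at 100 uM, vehicle 0.5% DMSO. Gain and loss of signal fitted relative to DMSO.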
# [15] = LTEA_HepaRG_LDH_cytotoxicity: Cytotoxicity Assessment in the Life Technologies and Expression Analysis (LTEA) Assay (AID 2283563; active means hit-call score of the fitted dose curve at least 0.9, where 1 is the maximum;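 on AC50: LDH activity released into spent culture medium as a marker of cell death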)
# Summary of the method: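 LDH release into culture medium read after 48 h chemical treatment of HepaRG cells. Duplicate wells, eight-point half-log series topping at 100 uM, 0.5% DMSO vehicle and baseline.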
# [16] = ATG_XTT_Cytotoxicity: Cytotoxicity Assessment in the Attagene TRANS-FACTORIAL HepG2 Assay (AID 2283584; active means hit-call score of the fitted dose curve at least 0.9, where 1 is the maximum)
# Summary of the method: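 Viability endpoint from XTT after 24 h chemical exposure of reporter-transfected human HepG2 liver cells; signal loss fitted relative to DMSO negative control.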
# [17] = TOX21_p53_BLA_p2_viability: Viability Assessment in the Tox21 HCT-116 p53 Agonism Beta-lactamase Assay, Phase 2 (AID 2283591; active means hit-call score of the fitted dose curve at least 0.9, where 1 is the maximum;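 further: compound exposure lasted 16 h at 37 °C; actives lower the ATP signal meaning cytotoxicity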)
# Summary of the method: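 HCT116 p53-bla cells, 4000/well, dosed after 5 h plating (217-fold dilution of DMSO stocks) and incubated 16 h at 37C. Viability taken as cellular ATP by CellTiter-Glo luminescence after 30 min RT; signal loss marks cytotoxicity.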
# [18] = target: Cellular tumor antigen p53 (Homo sapiens) (UniProt P04637); test: TOX21_p53_BLA_p2_ratio: Tox21 HCT-116 p53 Agonism Beta-lactamase Assay, Ratio, Phase 2 (AID 2283592; active means hit-call score of the fitted dose curve at least 0.9, where 1 is the maximum)
# Summary of the method: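 Read-out is the blue/green (460/530 nm, 405 nm excitation) ratio after 2 h CCF4-AM loading, fitted as gain versus DMSO. Compounds, pinned at 217-fold dilution from DMSO stocks, stayed 16 h on HCT-116 beta-lactamase reporter cells seeded 5 h earlier.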
# Chain of Cellular tumor antigen p53 (Homo sapiens) (P04637 whole entry, looked up): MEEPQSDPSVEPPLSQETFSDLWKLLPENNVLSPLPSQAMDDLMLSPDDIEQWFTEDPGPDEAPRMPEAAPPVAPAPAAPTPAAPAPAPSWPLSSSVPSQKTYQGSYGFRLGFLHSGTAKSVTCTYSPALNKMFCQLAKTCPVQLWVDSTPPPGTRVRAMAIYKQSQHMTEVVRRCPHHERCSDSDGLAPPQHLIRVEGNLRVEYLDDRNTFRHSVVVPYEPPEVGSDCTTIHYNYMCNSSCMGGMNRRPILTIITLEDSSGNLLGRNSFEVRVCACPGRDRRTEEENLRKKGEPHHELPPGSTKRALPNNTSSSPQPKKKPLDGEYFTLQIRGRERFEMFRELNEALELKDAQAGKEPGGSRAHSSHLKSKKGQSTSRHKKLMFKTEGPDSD
# Chain of Nuclear factor erythroid 2-related factor 2 (Homo sapiens) (Q16236 whole entry, looked up): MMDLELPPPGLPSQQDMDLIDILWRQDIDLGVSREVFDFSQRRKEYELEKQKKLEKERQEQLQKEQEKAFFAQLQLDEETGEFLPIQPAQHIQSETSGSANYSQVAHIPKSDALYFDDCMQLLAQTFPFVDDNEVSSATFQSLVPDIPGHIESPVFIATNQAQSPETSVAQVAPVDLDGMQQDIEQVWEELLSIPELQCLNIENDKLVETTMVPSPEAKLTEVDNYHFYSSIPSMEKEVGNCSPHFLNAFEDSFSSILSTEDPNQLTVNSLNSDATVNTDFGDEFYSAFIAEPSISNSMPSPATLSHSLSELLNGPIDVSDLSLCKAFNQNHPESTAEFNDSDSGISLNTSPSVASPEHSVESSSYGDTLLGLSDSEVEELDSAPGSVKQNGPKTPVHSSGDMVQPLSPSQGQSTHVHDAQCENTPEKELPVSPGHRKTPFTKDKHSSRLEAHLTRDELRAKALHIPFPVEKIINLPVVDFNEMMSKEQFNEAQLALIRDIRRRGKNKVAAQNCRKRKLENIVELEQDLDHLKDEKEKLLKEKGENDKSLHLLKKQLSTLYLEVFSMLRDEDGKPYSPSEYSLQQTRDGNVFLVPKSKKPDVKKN
# Chain of Signal transducer and activator of transcription 3 (Homo sapiens) (P40763 whole entry, looked up): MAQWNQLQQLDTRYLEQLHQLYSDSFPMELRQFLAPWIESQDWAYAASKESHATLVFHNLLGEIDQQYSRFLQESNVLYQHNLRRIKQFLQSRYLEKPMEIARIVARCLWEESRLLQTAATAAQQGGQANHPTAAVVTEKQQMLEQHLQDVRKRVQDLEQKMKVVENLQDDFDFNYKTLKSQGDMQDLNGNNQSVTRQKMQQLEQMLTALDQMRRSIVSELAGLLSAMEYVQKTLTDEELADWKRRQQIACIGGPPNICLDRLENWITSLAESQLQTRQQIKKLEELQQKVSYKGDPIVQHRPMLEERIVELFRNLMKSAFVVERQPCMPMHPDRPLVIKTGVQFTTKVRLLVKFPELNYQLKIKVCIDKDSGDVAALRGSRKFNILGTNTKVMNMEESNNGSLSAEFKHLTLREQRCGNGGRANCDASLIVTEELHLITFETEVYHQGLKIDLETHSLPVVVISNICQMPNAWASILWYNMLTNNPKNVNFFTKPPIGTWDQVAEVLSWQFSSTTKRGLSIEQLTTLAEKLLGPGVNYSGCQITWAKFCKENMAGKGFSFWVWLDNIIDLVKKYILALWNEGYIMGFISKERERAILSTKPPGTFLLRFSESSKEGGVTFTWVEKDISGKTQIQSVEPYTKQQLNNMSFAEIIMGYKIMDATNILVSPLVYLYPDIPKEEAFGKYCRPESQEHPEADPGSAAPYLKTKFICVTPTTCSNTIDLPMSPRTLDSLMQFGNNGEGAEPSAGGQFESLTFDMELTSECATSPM
smiles,measurement,setting,value
NS(=O)(=O)C(F)(F)C(F)(F)C(F)(F)C(F)(F)C(F)(F)C(F)(F)C(F)(F)C(F)(F)F,outcome,[1],inactive
same,AC50,[2],12.8 µM (active)
same,AC50,[3],2.76 µM (active)
same,AC50,[4],15.2 µM (active)
same,AC50,[5],9.33 µM (active)
same,AC50,[6],13.1 µM (active)
same,AC50,[7],12 µM (active)
same,AC50,[8],39.4 µM (active)
same,AC50,"TIMP1, TIMP1 (gene 7076)",12.4 µM (active)
same,AC50,[9],29.4 µM (active)
same,AC50,[10],7.4 µM (active)
same,AC50,[11],50 µM (active)
same,AC50,[12],10.1 µM (active)
same,AC50,[13],13.3 µM (active)
same,AC50,[14],3.63 µM (active)
same,AC50,[15],31.4 µM (active)
same,outcome,[16],inactive
same,outcome,[17],inactive
same,outcome,[18],inactive
Nc1ccc(-c2ccc(N)cc2)cc1,outcome,[1],inactive
same,outcome,[2],inactive
same,outcome,[3],inactive
same,outcome,[4],inactive
same,outcome,[5],inactive
same,outcome,[6],inactive
same,outcome,[7],inactive
same,outcome,[8],inactive
same,outcome,"TIMP1, TIMP1 (gene 7076)",inactive
same,outcome,[9],inactive
same,outcome,[10],inactive
same,outcome,[11],inactive
same,outcome,[12],inactive
same,outcome,[13],inactive
same,outcome,[14],inactive
same,outcome,[15],inactive
same,outcome,[17],inactive
same,outcome,[18],inactive
CCCCCCCCOC(=O)c1ccccc1C(=O)OCCCCCCCC,outcome,[1],inactive
same,outcome,[2],inactive
same,outcome,[3],inactive
same,outcome,[4],inactive
same,outcome,[5],inactive
same,outcome,[6],inactive
same,outcome,[7],inactive
same,outcome,[8],inactive
same,outcome,"TIMP1, TIMP1 (gene 7076)",inactive
same,outcome,[9],inactive
same,outcome,[10],inactive
same,outcome,[11],inactive
same,outcome,[12],inactive
same,outcome,[13],inactive
same,outcome,[14],inactive
same,outcome,[15],inactive
same,outcome,[16],inactive
same,outcome,[17],inactive
same,outcome,[18],inactive
O=C(NC(=O)c1cc(F)c(F)cc1Cl)Nc1cc(F)ccc1N1CCC(C(=O)O)CC1,outcome,[1],inactive
same,outcome,[2],inactive
same,outcome,[3],inactive
same,outcome,[4],inactive
same,outcome,[5],inactive
same,outcome,[6],inactive
same,outcome,[7],inactive
same,outcome,[8],inactive
same,outcome,"TIMP1, TIMP1 (gene 7076)",inactive
same,outcome,[9],inactive
same,outcome,[10],inactive
same,outcome,[11],inactive
same,outcome,[12],inactive
same,outcome,[13],inactive
same,outcome,[14],inactive
same,outcome,[15],inactive
same,outcome,[17],inactive
same,outcome,[18],inactive
COS(=O)(=O)OC,outcome,[1],inactive
same,outcome,[2],inactive
same,outcome,[3],inactive
same,outcome,[4],inactive
same,outcome,[6],inactive
same,outcome,[7],inactive
same,outcome,[8],inactive
same,outcome,"TIMP1, TIMP1 (gene 7076)",inactive
same,outcome,[9],inactive
same,outcome,[10],inactive
same,outcome,[11],inactive
same,outcome,[12],inactive
same,outcome,[13],inactive
same,outcome,[14],inactive
same,outcome,[15],inactive
same,outcome,[17],inactive
same,outcome,[18],inactive
OCC(O)CO,outcome,[16],inactive
same,outcome,[17],inactive
same,outcome,[18],inactive
ClC1=C(Cl)[C@]2(Cl)[C@@H]3[C@H]4C[C@H]([C@@H]5O[C@H]45)[C@@H]3[C@@]1(Cl)C2(Cl)Cl,outcome,[1],inactive
same,outcome,[2],inactive
same,outcome,[3],inactive
same,outcome,[4],inactive
same,AC50,[5],13.8 µM (active)
same,outcome,[6],inactive
same,outcome,[7],inactive
same,outcome,[8],inactive
same,outcome,"TIMP1, TIMP1 (gene 7076)",inactive
same,outcome,[9],inactive
same,AC50,[10],93 µM (active)
same,outcome,[11],inactive
same,AC50,[12],2.04 µM (active)
same,outcome,[13],inactive
same,outcome,[14],inactive
same,outcome,[15],inactive
same,outcome,[17],inactive
